The campaign covered roughly 5,500 compounds. About 2,000 (36%) were called active. Not shown: some 18% with an inconclusive outcome. Cut-off read from the data, not from the text of the source: active = normalized growth mostly below about 0.91 (no sharp cut-off); inconclusive = no clear call, values can overlap the other calls; inactive = mostly above about 0.92. The list shows a part of the results.
Assay: chemical genetic growth profiling, strain panel (AID 1159580);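 note: tested at 20 µM; growth read once vehicle control cultures reached saturation at 30 °C; 1 = growth at the plate median or of vehicle wells; lower values mean less growth of the strain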
Settings: S. cerevisiae deletion strains, growth OD

Measured: normalized growth

O=C(O)CCS(=O)(=O)/C=C/c1ccccc1
inactive: locus YAL013W, strain DEP1, stronger effect = lower value 0.995 | locus YBR229C, strain ROT2, stronger effect = lower value 0.989 | locus YCL061C, strain MRC1, stronger effect = lower value 1 | locus YDL101C, strain DUN1, stronger effect = lower value 1.04 | locus YDR150W, strain NUM1, stronger effect = lower value 0.984 | locus YEL061C, strain CIN8, stronger effect = lower value 1 | locus YGR078C, strain PAC10, stronger effect = lower value 1.02 | locus YHR030C, strain SLT2, stronger effect = lower value 0.996 | locus YHR087W, strain rtc3, stronger effect = lower value 1.01 | locus YJL187C, strain SWE1, stronger effect = lower value 0.992 | locus YJR043C, strain POL32, stronger effect = lower value 0.989 | locus YJR075W, strain HOC1, stronger effect = lower value 1 | locus YKL190W, strain CNB1, stronger effect = lower value 0.979 | locus YLR039C, strain RIC1, stronger effect = lower value 0.989 | locus YLR058C, strain SHM2 (second series), stronger effect = lower value 0.982 | locus YLR085C, strain ARP6, stronger effect = lower value 0.988 | locus YLR262C, strain YPT6, stronger effect = lower value 1 | locus YML094W, strain GIM5, stronger effect = lower value 1.11 | locus YMR219W, strain ESC1, stronger effect = lower value 0.991 | locus YMR263W, strain SAP30, stronger effect = lower value 0.955 | locus YMR307W, strain GAS1, stronger effect = lower value 0.951 | locus YNL153C, strain GIM3, stronger effect = lower value 1.01 | locus YNL298W, strain CLA4 (second series), stronger effect = lower value 0.997 | locus YNL322C, strain KRE1, stronger effect = lower value 0.992 | locus YNR030W, strain Alg12, stronger effect = lower value 1.03 | locus YPL055C, strain LGE1, stronger effect = lower value 1.02 | locus YPL241C, strain CIN2, stronger effect = lower value 1.12 | locus YPR135W, strain CTF4, stronger effect = lower value 1.08
